In PubChem BioAssay (NCATS):
Several values for one entry are separate records, joined by “and”; a condition that tells them apart may be missing. Identical values can stand only once. Results filed as inconclusive are left out. Activity calls are given as the source filed them. Calls follow the shape of the dose curve; as a rule, active = well fitted cell-killing curve with a large enough effect; inconclusive = small, poorly fitted or top-dose-only effect; inactive = flat fitted curve, though single readings scatter.

Assay: Cellular viability qHTS for adrenocortical cancer (ACC) cell line NCI-H295R (AID 1963990); also: nearly all actives have a fitted effect of over 60% in size
Conditions: CellTiter-Glo ATP luminescence, 48 h; series mostly up to 46.1 µM; activity change, negative = viability loss: at the top concentration
Source text: PI: Naris Nilubol, MD Surgical Oncology Program, National Cancer Institute (NCI) National Institute of Health (NIH), Bethesda, Maryland Adrenocortical cancer (ACC) is a rare malignancy with poor survival outcomes and few treatment options. Currently, mitotane is the only FDA-approved therapy for ACC. Although adjuvant radiation therapy is rarely utilized, it has the potential to improve survival in select cases. Through a quantitative high-throughput drug screen (qHTS), we identified auranofin (AF), a thioredoxin reductase (TXNRD) inhibitor, as a promising candidate drug. This study aims to evaluate whether AF can enhance the efficacy of radiation therapy in the treatment of ACC. Two human ACC cell lines, SW-13 and NCI-H295R, were screened using the National Center for Advancing Translational Sciences (NCATS) Pharmaceutical Collection (NPC) and the Mechanism Interrogation PlatE (MIPE) library (~4,991 compounds). CellTiter-Glo (Cat # G7570, Promega, Madison, WI) was utilized to measure cell viability. Described herein are the results of the corresponding viability assay.
PROTOCOL TABLE (as described by Inglese J, Shamu CE and Guy RK. 2007) SEQUENCE No. (e.g., 1, 2, 3, etc.); […] (e.g., Cells, Incubation, Reagent, etc.); VALUE; DESCRIPTION. 1; Cells; 5 uL; white, solid-bottom, 1536-well tissue-culture treated plates. 2; Time; overnight culture at 37C with 5% CO2. 3; Compounds and control; 23 nL; Kalypsis pin tool (Wako USA) equipped with a 1536-well pin head to transfer to the assay plates. 4; Time; 48 hours; 37C with 5% CO2. 5; Reagent; 4 uL; CellTiter-Glo luminescent substrate mix. 6; Time; 20 min at room temperature. 7; Detection; Luminescence; ViewLux plate reader NOTES (numbers refer to Sequence numbers above) 1. NCI-H295R cells were harvested from a T175 flask and resuspended in ITS-supplemented DMEM serum-free medium at a concentration of 300 000 cells/mL. Then 5 uL of resuspended cells were dispensed into each well of white, solid-bottom, 1536-well tissue-culture-treated plates using a multidrop combi dispenser. The plates were covered with stainless steel gasket lids. 2-3. The plates were cultured overnight at 37C with 5% CO2. Twenty-three nL of compounds (eight selected concentrations from the NPC / MIPE) or positive control (10 mM stock of bortezomib) in DMSO was transferred to each well of the assay plate using a pin tool (Kalypsys, San Diego, CA, USA). The final concentration of the compounds in the 5 uL assay volume ranged from 0.5 nM to 46 uM. 4-6. After 48 hours of incubation at 37C and 5% CO2, 4 uL of CellTilter-Glo luminescent substrate mix (Promega, Madison, WI, USA) was added to each well. Then the plates were incubated for 20 minutes at room temperature. 7. After incubation, luminescence was measured using a ViewLux plate reader (PerkinElmer, Waltham, MA, USA) with a clear filter was used to measure the number of metabolically competent cells. To determine compound activity in the qHTS assay, the titration-response data for each sample was plotted and modeled by a four-parameter logistic fit yielding IC50 and efficacy (maximal response) values. Raw plate reads for each titration point were normalized relative to positive control ([…], 100% inhibition) and DMSO-only wells (basal, 0%). REFERENCES: Inglese J, Shamu CE and Guy RK, Reporting data from high throughput screening of small molecule libraries, Nature Chemical Biology, 2007, 3(8): 438-441. doi.org/10.1038/nchembio0807-438.

Row | Compound | activity change, negative = viability loss | Potency
1 | Nc1nc2c(ncn2CCC(CO)CO)c(=O)[nH]1 | -17.8% (inactive) | 
2 | COc1ccc(Cl)cc1C(=O)NCCc1ccc(S(=O)(=O)NC(=O)NC2CCCCC2)cc1 | -22.7% (inactive) | 
3 | Cc1c(NC(=O)c2cccnc2)c(=O)n(-c2ccccc2)n1C | 6.04% (inactive) | 
4 | CC[N+](C)(CC)CCOC(=O)C1c2ccccc2Oc2ccccc21 | -2.76% (inactive) | 
5 | CC(=O)Oc1cccc(C)c1 | -17.7% (inactive) | 
6 | C[C@@H]1CCC[C@H](C)N1 | -24% (inactive) | 
7 | C[C@]12C=CC(=O)C=C1CC[C@@H]1[C@@H]2[C@@H](O)C[C@@]2(C)[C@H]1CC[C@]2(O)C(=O)CO |  | inactive
8 | CC(=O)O[C@H]1CC[C@@]2(C)C(=CC[C@@H]3[C@@H]2CC[C@]2(C)C(C(C)=O)=CC[C@@H]32)C1 | 4.94% (inactive) | 
9 | Cc1cc2c(cc1S(N)(=O)=O)S(=O)(=O)CCC2 | 4.42% (inactive) | 
10 | NC(N)=NS(=O)(=O)c1ccc(N)cc1 | 1.13% (inactive) | 
11 | O=C(O)c1cc(=O)c2ccccc2o1 | 1.19% (inactive) | 
12 | OC1C(O)C(O)C(O)C(O)C1O (stereo not given) | -4.86% (inactive) | 
13 | CC/C(=C(/c1ccc(/C=C/C(=O)O)cc1)c1ccc2[nH]ncc2c1)c1ccc(F)cc1Cl |  | 15.8 µM (active)
14 | CN(C)C(=O)COC(=O)Cc1ccc(OC(=O)c2ccc(N=C(N)N)cc2)cc1 |  | inactive
15 | O=C(O)c1c(Cl)c(Cl)c(Cl)c(Cl)c1-c1c2cc(I)c(=O)c(I)c-2oc2c(I)c(O)c(I)cc12 |  | 14.1 µM (active)
16 | CC(=O)OCC(=O)[C@@]1(O)[C@H](C)C[C@H]2[C@@H]3CCC4=CC(=O)C=C[C@]4(C)[C@@]3(F)[C@@H](O)C[C@@]21C | -14.5% (inactive) | 
17 | O=c1[nH]c(=O)c2[nH]c(=O)[nH]c2[nH]1 |  | 2.66 µM (active)
18 | CN1CC[C@@H](NC(=O)Nc2ccc(C#N)cc2)C[C@@H]1c1nc2ccccc2[nH]1 | 6.73% (inactive) | 
19 | C/C=C/C=N/NC(=O)c1ccncc1 | -13.9% (inactive) | 
20 | O=c1[nH]c2cc(C(F)(F)F)c(N3CCOCC3)cc2n(CP(=O)(O)O)c1=O | -24% (inactive) | 

Row | Compound | activity change, negative = viability loss | Potency
21 | O=C(O)/C=C(\CC(=O)O)C(=O)O | -0.585% (inactive) | 
22 | CCN(CC)C(=O)C1CN2CCc3cc(OC)c(OC)cc3C2CC1OC(C)=O (stereo not given) | 3.43% (inactive) | 
23 | Cn1c(Nc2ccc(C(F)(F)F)cc2)nc2cc(Oc3ccnc(-c4ncc(C(F)(F)F)[nH]4)c3)ccc21 | -4.41% (inactive) | 
24 | Cc1cc2c(OCC(CNC(C)(C)C)OC(=O)c3ccccc3)cccc2[nH]1 (stereo not given) | -18.2% (inactive) | 
25 | CNCCc1ccccn1 | 2.98% (inactive) | 
26 | CCc1cccc2c3c([nH]c12)C(CC)(CC(=O)O)OCC3 (stereo not given) | -7.18% (inactive) | 
27 | CCC1(c2cnc[nH]2)Cc2ccccc2C1 | -28.4% (inactive) | 
28 | O=S(=O)(O)CCS |  | inactive
29 | CCn1cc(C(=O)O)c(=O)c2cc(F)c(N3CCNC(C)C3)c(F)c21 (stereo not given) |  | inactive
30 | O=C(O)c1ccc(O)c2ncccc12 | 0.811% (inactive) | 
31 | S=c1nc[nH]c2nc[nH]c12 |  | 2.06 µM (active) and 4.47 µM (active)
32 | CC(=O)Nc1c(I)c(NC(C)=O)c(I)c(C(=O)O)c1I | -7.11% (inactive) | 
33 | COC(=O)C1=C(C)NC(C)=C(C(=O)OC(C)(C)CN(C)CCC(c2ccccc2)c2ccccc2)C1c1cccc([N+](=O)[O-])c1 (stereo not given) |  | 20.6 µM (active)
34 | CNC(=O)c1c(-c2ccc(F)cc2)oc2cc(N(CCO)S(C)(=O)=O)c(C3CC3)cc12 | -27.9% (inactive) | 
35 | CCOC(=O)Oc1ccc(CCNC(=O)[C@H](CCSC)NC(C)=O)cc1OC(=O)OCC | -25.1% (inactive) | 
36 | CON(C)C(=O)N1N=C(c2cc(F)ccc2F)S[C@@]1(CCCN)c1ccccc1 |  | 0.0562 µM (active)
37 | Cc1c(-c2ccccc2)oc2c(C(=O)OCCN3CCCCC3)cccc2c1=O | -19.6% (inactive) | 
38 | O=c1c(-c2ccc(O)cc2)coc2cc(O[C@@H]3O[C@H](CO)[C@@H](O)[C@H](O)[C@H]3O)ccc12 | -1.21% (inactive) | 
39 | OC[C@]1(O)OC[C@@H](O)[C@H](O)[C@@H]1O | -0.722% (inactive) | 
40 | CC1=C(C(=O)Nc2cc3cn[nH]c3cc2F)C(c2ccc(C(F)(F)F)cc2)CC(=O)N1 (stereo not given) | 13.1% (inactive) | 
